Laboratory results: PubChem BioAssay
Where “and” joins values, the source holds several entries; their conditions need not be identical. Identical values can stand only once. Calls of active or inactive are those of the source.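 Rule for the calls: active = mean z-score across replicates of 1.96 or higher in either the MELAS or the Rieske mutant cell line; inactive = the rest.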

Assay: survival rescue of mitochondrial mutant cells in low glucose, primary screen, MELAS cybrids, Rieske KO mouse fibroblasts, CellTiter-Glo (AID 1508586);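 note: test concentration not given here; z relative to plate mean and SD of compound and empty wells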
Settings: MELAS cybrid survival, CellTiter-Glo 48 h, stronger effect = higher value
For `CN1[C@@H]2CC(OC(=O)[C@H](CO)c3ccccc3)C[C@H]1[C@@H]1O[C@@H]12` (stereo not given in full), the z-score was -0.375 (inactive) and 0.309 (inactive). For `CC(C)(C(=O)O)c1ccc(C(O)CCCN2CCC(C(O)(c3ccccc3)c3ccccc3)CC2)cc1` (stereo not given), the z-score was -0.235 (inactive) and -0.763 (inactive). For `CC(C)n1c(/C=C/[C@@H](O)C[C@@H](O)CC(=O)O)c(-c2ccc(F)cc2)c2ccccc21`, the z-score was -1.26 (inactive). For `CN(C)C(=N)N=C(N)N`, the z-score was -0.356 (inactive) and 0.193 (inactive). With `O=C(O)c1cn(C2CC2)c2cc(N3CCNCC3)c(F)cc2c1=O` the z-score was -0.333 (inactive) and -0.308 (inactive). With `COc1ccc(-c2nc3ccc(C4=NNC(=O)CC4C)cc3[nH]2)cc1` (stereo not given) the z-score was 1.76 (inactive). In the case of `O=S(=O)(c1cccc2cnccc12)N1CCCNCC1`, the z-score is reported as -0.155 (inactive) and -0.944 (inactive). For `CS(=O)(=O)c1ccc([C@@H](O)[C@@H](CF)NC(=O)C(Cl)Cl)cc1`, the z-score was -0.214 (inactive) and 0.287 (inactive). For `C[C@@H](O[C@H]1OCCN(Cc2n[nH]c(=O)[nH]2)[C@H]1c1ccc(F)cc1)c1cc(C(F)(F)F)cc(C(F)(F)F)c1`, the z-score was 0.822 and 0.307 (inactive). With `NCCCC(O)(P(=O)(O)O)P(=O)(O)O` the z-score was 0.332 (inactive) and -1.05 (inactive) and 0.581 (inactive).
